# Experimental data: PubChem BioAssay (Tox21)
# “And” between values parts separate entries of the source, which are not always exact repeats. Equal entries are not always repeated. Inconclusive results are not listed. A call without a number means that no potency is given here. More than one record can exist for a structure, and the calls need not agree. The source made the active and inactive calls. Calls come from the whole dose curve; as a rule, active = well fitted curve in the direction sought with a large enough effect in the repeat runs; inconclusive = weak or mixed curves; inactive = no such curve, though single readings can be large; an effect the other way counts as inactive or inconclusive.
# Legend:
# [1] = molecular target: Cytochrome P450 2D6 (Homo sapiens) (UniProt P10635); assay: Cytochrome P450 Family 2 Subfamily D Member 6 (CYP2D6) small molecule antagonists: luciferase reporter qHTS assay (AID 1671196); note: nearly all actives have a fitted effect of over 50% in size; note: potency is the fitted concentration of half-maximal effect
# Chain of Cytochrome P450 2D6 (Homo sapiens) (P10635 whole entry, looked up): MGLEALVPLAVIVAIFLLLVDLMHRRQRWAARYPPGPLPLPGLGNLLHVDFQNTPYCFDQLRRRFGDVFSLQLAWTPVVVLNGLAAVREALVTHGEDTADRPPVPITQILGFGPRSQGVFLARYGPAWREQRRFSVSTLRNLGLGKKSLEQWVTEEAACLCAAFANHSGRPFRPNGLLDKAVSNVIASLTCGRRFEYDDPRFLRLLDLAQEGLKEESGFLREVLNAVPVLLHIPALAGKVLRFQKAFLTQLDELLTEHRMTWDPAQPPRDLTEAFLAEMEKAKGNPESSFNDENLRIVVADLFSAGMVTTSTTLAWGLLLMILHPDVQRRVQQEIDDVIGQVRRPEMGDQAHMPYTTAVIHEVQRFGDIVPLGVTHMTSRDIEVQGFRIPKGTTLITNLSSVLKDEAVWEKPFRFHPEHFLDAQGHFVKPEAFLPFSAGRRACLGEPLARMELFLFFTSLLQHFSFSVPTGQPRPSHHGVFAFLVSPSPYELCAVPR
# In short: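 CYP2D6 activity was followed as luminescence from its luciferin product after a 1 h NADPH-driven reaction at room temperature. Enzyme-substrate mix and compound were pre-incubated for 10 min, and the signal was read 20 min after adding detection reagent.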
# [2] = molecular target: Cytochrome P450 2C19 (Homo sapiens) (UniProt P33261); assay: Cytochrome P450 Family 2 Subfamily C Member 19 (CYP2C19) small molecule antagonists: luciferase reporter qHTS assay (AID 1671197); note: nearly all actives have a fitted effect of over 65% in size; note: potency is the fitted concentration of half-maximal effect
# Chain of Cytochrome P450 2C19 (Homo sapiens) (P33261 whole entry, looked up): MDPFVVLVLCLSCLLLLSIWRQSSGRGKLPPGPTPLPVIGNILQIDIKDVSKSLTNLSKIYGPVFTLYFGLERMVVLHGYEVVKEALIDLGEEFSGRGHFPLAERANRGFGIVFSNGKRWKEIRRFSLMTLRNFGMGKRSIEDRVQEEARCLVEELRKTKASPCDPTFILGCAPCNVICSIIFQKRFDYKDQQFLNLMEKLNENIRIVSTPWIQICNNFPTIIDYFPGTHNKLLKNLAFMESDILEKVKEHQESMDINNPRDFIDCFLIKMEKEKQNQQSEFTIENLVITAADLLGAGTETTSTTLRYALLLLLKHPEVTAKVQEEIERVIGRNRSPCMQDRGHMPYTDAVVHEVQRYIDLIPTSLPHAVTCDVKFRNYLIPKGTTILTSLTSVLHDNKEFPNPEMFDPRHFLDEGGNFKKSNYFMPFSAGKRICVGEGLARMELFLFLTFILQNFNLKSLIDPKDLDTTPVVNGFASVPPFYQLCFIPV
# In short: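 First, compounds are pinned into enzyme-substrate mix and held 10 min at room temperature. Second, NADPH regeneration solution is added and plates incubate 1 h at 37C. Third, detection reagent is added and luminescence read after 20 min.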
# [3] = molecular target: Cytochrome P450 2C9 (Homo sapiens) (UniProt P11712); assay: Cytochrome P450 Family 2 Subfamily C Member 9 (CYP2C9) small molecule antagonists: luciferase reporter qHTS assay (AID 1671198); note: nearly all actives have a fitted effect of over 50% in size; note: potency is the fitted concentration of half-maximal effect
# Chain of Cytochrome P450 2C9 (Homo sapiens) (P11712 whole entry, looked up): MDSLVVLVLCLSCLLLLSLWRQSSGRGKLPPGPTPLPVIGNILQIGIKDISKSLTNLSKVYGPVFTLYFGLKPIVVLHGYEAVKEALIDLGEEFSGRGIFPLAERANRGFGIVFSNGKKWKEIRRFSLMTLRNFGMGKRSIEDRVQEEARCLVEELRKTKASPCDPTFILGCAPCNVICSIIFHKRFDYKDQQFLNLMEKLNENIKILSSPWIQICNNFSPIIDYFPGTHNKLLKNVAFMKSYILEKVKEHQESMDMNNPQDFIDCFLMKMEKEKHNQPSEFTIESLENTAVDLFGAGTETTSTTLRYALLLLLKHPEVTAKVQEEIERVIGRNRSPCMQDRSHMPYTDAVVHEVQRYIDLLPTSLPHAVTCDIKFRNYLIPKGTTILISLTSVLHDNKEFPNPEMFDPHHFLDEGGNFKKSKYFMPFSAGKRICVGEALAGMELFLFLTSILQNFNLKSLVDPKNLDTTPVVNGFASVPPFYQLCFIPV
# In short: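 CYP2C9 activity was measured with a P450-Glo proluciferin substrate. Enzyme–substrate mix was held with compound for 10 min at room temperature, then NADPH regeneration solution was added for 1 h at 37C. Luciferin product was read as luminescence.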
# [4] = molecular target: Voltage-gated inwardly rectifying potassium channel KCNH2 (Homo sapiens) (UniProt Q12809); assay: Human Ether-a-go-go-Related Gene (hERG) channel small molecule antagonists: fluorescence cell-based qHTS assay (AID 1671200); note: series mostly up to about 77 µM; nearly all actives have a fitted effect of over 50% in size
# Chain of Voltage-gated inwardly rectifying potassium channel KCNH2 (Homo sapiens) (Q12809 whole entry, looked up): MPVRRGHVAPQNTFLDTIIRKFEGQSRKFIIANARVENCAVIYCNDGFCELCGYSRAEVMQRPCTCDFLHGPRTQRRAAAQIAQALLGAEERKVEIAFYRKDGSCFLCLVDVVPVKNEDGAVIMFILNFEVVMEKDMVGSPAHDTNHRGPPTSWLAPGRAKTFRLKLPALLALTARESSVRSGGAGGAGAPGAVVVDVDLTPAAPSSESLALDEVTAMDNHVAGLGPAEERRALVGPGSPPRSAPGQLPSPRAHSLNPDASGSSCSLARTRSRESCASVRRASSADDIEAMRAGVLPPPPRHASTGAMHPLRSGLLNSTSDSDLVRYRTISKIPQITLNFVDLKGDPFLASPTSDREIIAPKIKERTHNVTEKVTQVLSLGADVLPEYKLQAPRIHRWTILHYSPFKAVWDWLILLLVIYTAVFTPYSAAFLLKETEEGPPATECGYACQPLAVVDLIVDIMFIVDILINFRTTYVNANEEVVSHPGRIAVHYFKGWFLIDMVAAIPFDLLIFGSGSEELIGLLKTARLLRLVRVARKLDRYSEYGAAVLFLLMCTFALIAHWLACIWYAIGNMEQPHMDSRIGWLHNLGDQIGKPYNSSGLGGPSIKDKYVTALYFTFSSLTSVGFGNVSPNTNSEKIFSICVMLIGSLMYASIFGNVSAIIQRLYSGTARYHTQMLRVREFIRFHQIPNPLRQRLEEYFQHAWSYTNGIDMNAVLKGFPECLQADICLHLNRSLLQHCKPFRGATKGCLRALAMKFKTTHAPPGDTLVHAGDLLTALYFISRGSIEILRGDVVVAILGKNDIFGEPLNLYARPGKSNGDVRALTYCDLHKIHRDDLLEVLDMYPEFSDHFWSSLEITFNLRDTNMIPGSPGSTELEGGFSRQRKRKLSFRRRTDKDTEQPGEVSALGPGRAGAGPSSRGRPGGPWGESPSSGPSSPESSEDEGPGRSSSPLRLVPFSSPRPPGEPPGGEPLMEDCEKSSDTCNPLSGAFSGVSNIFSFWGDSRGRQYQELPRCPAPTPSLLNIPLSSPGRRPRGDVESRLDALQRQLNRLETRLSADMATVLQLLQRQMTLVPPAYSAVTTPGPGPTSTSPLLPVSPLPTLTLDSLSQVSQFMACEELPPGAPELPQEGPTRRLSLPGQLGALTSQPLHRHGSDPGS
# In short: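 Thallium flux as potassium surrogate: FluxOR II dye loaded 1 h at room temperature into hERG-expressing U2OS cells, then stimulus buffer added after 10 min. Kinetic 480 nm excitation/540 nm emission read, 2 min.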
# [5] = molecular target: Cytochrome P450 3A4 (Homo sapiens) (UniProt P08684); assay: Cytochrome P450 Family 3 Subfamily A Member 4 (CYP3A4) small molecule antagonists: luciferase reporter qHTS assay (AID 1671201); note: nearly all actives have a fitted effect of over 50% in size; note: potency is the fitted concentration of half-maximal effect
# Chain of Cytochrome P450 3A4 (Homo sapiens) (P08684 whole entry, looked up): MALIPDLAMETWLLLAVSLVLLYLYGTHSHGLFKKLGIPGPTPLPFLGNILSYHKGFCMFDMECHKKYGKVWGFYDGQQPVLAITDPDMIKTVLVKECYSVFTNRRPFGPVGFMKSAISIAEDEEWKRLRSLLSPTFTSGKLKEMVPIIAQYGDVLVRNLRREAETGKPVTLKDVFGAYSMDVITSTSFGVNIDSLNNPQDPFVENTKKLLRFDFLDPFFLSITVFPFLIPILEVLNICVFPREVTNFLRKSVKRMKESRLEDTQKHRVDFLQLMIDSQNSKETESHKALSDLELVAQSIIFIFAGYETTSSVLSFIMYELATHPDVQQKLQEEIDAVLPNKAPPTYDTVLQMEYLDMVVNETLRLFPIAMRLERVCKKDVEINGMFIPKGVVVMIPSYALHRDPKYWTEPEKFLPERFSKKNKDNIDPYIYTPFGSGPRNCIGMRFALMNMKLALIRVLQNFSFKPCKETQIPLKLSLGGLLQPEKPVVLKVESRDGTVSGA
# In short: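 Recombinant human CYP3A4 converts a proluciferin substrate to luciferin over 1 h at room temperature after NADPH regeneration solution is added (compound preincubated 10 min); detection reagent stops reaction, luminescence read 20 min later as relative units.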
# [6] = molecular target: Cytochrome P450 1A2 (Homo sapiens) (UniProt P05177); assay: Cytochrome P450 Family 1 Subfamily A Member 2 (CYP1A2) small molecule antagonists: luciferase reporter qHTS assay (AID 1671199); note: nearly all actives have a fitted effect of over 50% in size; note: potency is the fitted concentration of half-maximal effect
# Chain of Cytochrome P450 1A2 (Homo sapiens) (P05177 whole entry, looked up): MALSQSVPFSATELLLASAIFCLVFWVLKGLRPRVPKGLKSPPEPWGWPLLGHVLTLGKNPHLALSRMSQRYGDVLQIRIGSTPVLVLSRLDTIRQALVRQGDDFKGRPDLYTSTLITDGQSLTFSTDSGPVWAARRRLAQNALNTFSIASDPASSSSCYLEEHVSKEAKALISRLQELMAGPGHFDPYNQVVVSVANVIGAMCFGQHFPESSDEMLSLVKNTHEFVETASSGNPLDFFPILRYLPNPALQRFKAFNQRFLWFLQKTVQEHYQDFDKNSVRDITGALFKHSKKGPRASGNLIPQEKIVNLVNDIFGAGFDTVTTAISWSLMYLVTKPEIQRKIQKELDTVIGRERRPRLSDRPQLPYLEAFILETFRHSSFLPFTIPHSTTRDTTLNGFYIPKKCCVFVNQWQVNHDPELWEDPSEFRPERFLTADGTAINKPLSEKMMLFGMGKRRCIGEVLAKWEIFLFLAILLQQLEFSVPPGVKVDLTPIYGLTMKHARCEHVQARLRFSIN
# In short: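 Luminescence from luciferin formed by CYP1A2 from a proluciferin substrate, read 20 min after detection reagent. Compound was pre-incubated 10 min with enzyme-substrate, and reaction started with NADPH regeneration solution for 1 h at room temperature; furafylline control.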
SMILES,Potency [1],Potency [2],Potency [3],Potency [4],Potency [5],Potency [6]
O=C(O)c1ccccc1C(=O)O,inactive,41.2 µM (active) and 82.1 µM (active),inactive,inactive,inactive,–
O=C(O)CCCCCCCCC(=O)O,inactive,50.5 µM (active) and inactive,inactive,inactive,inactive,–
CC(C)(C#N)c1cc(Cn2cncn2)cc(C(C)(C)C#N)c1,–,21.8 µM (active) and 15.5 µM (active),9.75 µM (active) and 8.71 µM (active),inactive,–,9.75 µM (active) and 15.5 µM (active)
CCCCCCCCCCN,35.8 µM (active) and 12.6 µM (active),7.14 µM (active) and 5.64 µM (active),–,inactive,inactive,31.9 µM (active) and 31.7 µM (active)
CN(C)c1ccc(O)c2c1C[C@H]1C[C@H]3[C@H](N(C)C)C(=O)C(C(N)=O)=C(O)[C@@]3(O)C(=O)C1=C2O,–,inactive,inactive,inactive,inactive,inactive
Cc1ccc(S(=O)(=O)N=C=O)cc1,inactive,inactive,inactive,inactive,inactive,inactive
CC(C)OP(=O)(CP(=O)(OC(C)C)OC(C)C)OC(C)C,–,35.6 µM (active) and inactive,inactive,inactive,–,inactive
O=C(O)/C=C/C(=O)O,–,inactive,inactive,inactive,inactive,inactive
CC(=O)CCC=C(C)C,inactive,inactive,inactive,inactive,inactive,inactive
COCCOC(=O)c1ccccc1C(=O)OCCOC,inactive,22.6 µM (active) and 25.2 µM (active),–,inactive,inactive,22.6 µM (active) and 35.6 µM (active)
CCOC(=O)c1ccc(N)cc1,–,39.9 µM (active) and inactive,35.6 µM (active),inactive,inactive,12.6 µM (active)
CSc1ccc(Cl)cc1,–,inactive,inactive,inactive,inactive,inactive
CC(=O)CC(C)(C)O,–,40.6 µM (active) and inactive,inactive,inactive,inactive,inactive
CC(C)CC(C)O (stereo unspecified),inactive,inactive,inactive and 31.7 µM (active),inactive,inactive,–
O=S(=O)(O)c1ccc(N=Nc2c(O)ccc3cc(S(=O)(=O)O)ccc23)cc1,31.8 µM (active),71.3 µM (active),–,inactive,inactive,40.1 µM (active)
C[C@]12CCC(=O)C=C1CC[C@@H]1[C@@H]2[C@@H](O)C[C@@]2(C)[C@H]1CC[C@]2(O)C(=O)CO,inactive,inactive,inactive,inactive,–,–
C=C(C)CNCC,31.2 µM (active) and inactive,inactive,inactive,inactive,inactive,inactive
OCc1ccccc1,inactive,35.1 µM (active),–,inactive,inactive,inactive
CC(=O)OC1CC(C)OC(C)O1 (stereo unspecified),inactive,70.1 µM (active) and inactive,inactive,inactive,inactive,inactive
CC(C)(Oc1ccc(CCNC(=O)c2ccc(Cl)cc2)cc1)C(=O)O,–,inactive,28.3 µM (active) and 13.8 µM (active),inactive,inactive,inactive
Cc1ccc2ncccc2c1,inactive,inactive,–,inactive,inactive,39.9 µM (active) and inactive

SMILES,Potency [1],Potency [2],Potency [3],Potency [4],Potency [5],Potency [6]
Nc1nc(N)nc(-c2ccccc2)n1,–,inactive,inactive,inactive,inactive,31.4 µM (active) and 35.6 µM (active)
CN1C(=O)CC[C@H]1c1cccnc1,–,inactive,inactive,inactive,–,inactive
C=CC(=O)OCCC(=O)O,23.2 µM (active) and inactive,104 µM (active) and inactive,inactive,inactive,inactive,–
COc1ccc(C)cc1N,24.3 µM (active) and 25.2 µM (active),38.6 µM (active) and 35.6 µM (active),–,inactive,6.86 µM (active) and 20 µM (active),28.3 µM (active)
CCOCCOCCOCCO,–,82.4 µM (active) and inactive,–,inactive,inactive,–
CC1(C)S[C@@H]2[C@H](NC(=O)COc3ccccc3)C(=O)N2[C@H]1C(=O)O,–,inactive,–,inactive,–,inactive
O=[N+]([O-])c1ccc2nc[nH]c2c1,–,inactive,–,inactive,inactive,36.3 µM (active) and 39.9 µM (active)
CC1(C)OC[C@@H]2O[C@@]3(C(=O)O)OC(C)(C)O[C@H]3[C@@H]2O1,–,inactive,inactive,inactive,inactive,inactive
C=C(C)C(=O)OCC(C)C,–,inactive,inactive,inactive,inactive,inactive
N[C@H](Cc1c[nH]c2ccccc12)C(=O)O,–,inactive,inactive,inactive,inactive,–
NC(=S)NNC(N)=S,–,34.7 µM (active) and inactive,35.6 µM (active),inactive,inactive,inactive
CCCCCCCC=O,–,inactive,inactive,inactive,inactive,inactive
CCOCC(=O)O,–,inactive,inactive,inactive,inactive,inactive
c1ccc(Oc2ccccc2)cc1,–,inactive,inactive,inactive,inactive,inactive
CC(=O)OCCOC(C)=O,–,inactive,inactive,inactive,inactive,–
CC(C)CCCCCCCOC(=O)CCCCC(=O)OCCCCCCCC(C)C,–,92.8 µM (active) and inactive,inactive,inactive,inactive,inactive
CCCCCC(=O)O,–,71.1 µM (active) and inactive,inactive,inactive,inactive,inactive
C=C(C)[C@H]1CC=C(C)C(=O)C1,–,inactive,inactive,inactive,inactive,inactive
CC(C)OC(=O)COc1ccc(Cl)cc1Cl,–,11.1 µM (active) and 50.2 µM (active),35 µM (active) and 35.6 µM (active),inactive,inactive,6.23 µM (active) and 63.3 µM (active)
COc1cc(OC)c(C(=O)CCCN2CCCC2)c(OC)c1,–,inactive,–,inactive,–,inactive
CCCCCCCCCCCCCCCCO,–,inactive,17.8 µM (active) and inactive,inactive,inactive,inactive

SMILES,Potency [1],Potency [2],Potency [3],Potency [4],Potency [5],Potency [6]
C=CCc1ccc(OC)c(OC)c1,–,inactive,–,inactive,inactive,18 µM (active) and 22.4 µM (active)
CN/C(=C\[N+](=O)[O-])NCCSCc1csc(CN(C)C)n1,–,–,inactive,inactive,inactive,inactive
CN(C)c1ccc(Cc2ccc(N(C)C)cc2)cc1,–,179 nM (active) and 356 nM (active),12.7 µM (active) and 31.7 µM (active),–,35.7 µM (active) and 15.9 µM (active),2.26 µM (active) and 5.03 µM (active)
O=c1[nH]cnc2[nH]ncc12,–,inactive,inactive,inactive,inactive,inactive
CC(C)(C)c1cc(Cc2cc(C(C)(C)C)c(O)c(C(C)(C)C)c2)cc(C(C)(C)C)c1O,–,inactive,inactive,inactive,inactive,inactive and 71 µM (active)
CCCCC(C=O)CC (stereo unspecified),–,inactive,inactive,inactive,inactive,inactive
CCNc1ccccc1,–,25.6 µM (active),–,inactive,inactive,32.3 µM (active) and inactive
Clc1ccccn1,–,inactive,inactive,inactive,inactive,inactive
CCCOC(=O)c1ccccc1,–,inactive,inactive,inactive,inactive,inactive
COC(=O)CCCC(=O)OC,–,inactive,inactive,inactive,inactive,inactive
CC1(C)CC(N)CC(C)(CN)C1 (stereo unspecified),–,inactive,inactive,inactive,5.73 µM (active) and 4.48 µM (active),inactive
CCCCOC(=O)c1ccc(N)cc1,–,–,–,inactive,–,–
CCO[Si](CCC#N)(OCC)OCC,–,inactive,inactive,inactive,inactive,inactive
NCCNCCN,–,inactive,inactive,inactive,inactive,71.2 µM (active) and inactive
O=S(=O)(O)c1ccccc1,–,–,–,inactive,–,–
CC(CCO)CC(C)(C)C (stereo unspecified),–,inactive and 79.6 µM (active),–,inactive,inactive,inactive
NCCN1CCNCC1,–,inactive,inactive,inactive,inactive,inactive
COc1ccc(CCC(C)=O)cc1,–,28.3 µM (active) and inactive,inactive,inactive,inactive,22.4 µM (active) and 20.4 µM (active)
COc1ccccc1OCC(O)CO (stereo unspecified),–,–,–,inactive,–,–
CCNc1cccc(C)c1,–,30.5 µM (active) and inactive,–,inactive,inactive,inactive
CN(C)CCOC(=O)COc1ccc(Cl)cc1,–,–,inactive,inactive,inactive,–
